The AC50 is the midpoint of the concentration-response curve, whichever way the signal moves.

The source of these data is PubChem BioAssay (EPA / NIEHS).

Structures are written as SMILES. The source made the active and inactive calls. The calls were made as follows: active = hit-call score of the fitted dose curve at least 0.9, where 1 is the maximum; inactive = score below 0.9.

A short description of assay [1]: APR_HepG2_CellCycleArrest_24hr: Apredica 24-hour HepG2 Assay for Cell Cycle Arrest (AID 2282905).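 Also: cell cycle arrest scored as ratio of 2N to 4N nuclear DNA content.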 The following applies: imaging, actives raise or lower the signal. In a few lines:
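HepG2 cells were exposed to compounds at 0.39–200 uM (ten concentrations, duplicate) in 0.5% v/v DMSO for 24 hr. After formaldehyde fixation and Triton permeabilization, Hoechst 33342-stained nuclei were imaged at 20x; DNA content was quantified, with bidirectional fitting against DMSO.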

Assay [2] can be described thus: APR_HepG2_StressKinase_1hr: Apredica 1-hour HepG2 Assay for Stress Kinase (AID 2282906). To be noted: HepG2 stress kinase (phospho-c-Jun) imaging, actives raise or lower the signal. In a few lines: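 HepG2 cells dosed 0.39-200 uM (0.5% DMSO) for 1 h, then formaldehyde-fixed. Stress kinase read by phospho-c-Jun immunofluorescence using high-content imaging; bidirectional fit vs DMSO.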

A short description of assay [3]: APR_HepG2_NuclearSize_24hr: Apredica 24-hour HepG2 Assay for Nuclear Size (AID 2282907). The following applies: high-content imaging, actives raise or lower the signal. Put shortly: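 HepG2 human liver cells were exposed for 24 hr to compounds at 0.39–200 uM (ten concentrations, duplicate) in 0.5% v/v DMSO. They were then formaldehyde-fixed, Triton-permeabilized and Hoechst 33342-stained, and nuclear diameter was imaged at 20x. Bidirectional fits were made against DMSO.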

A short description of assay [4]: APR_HepG2_CellLoss_24hr: Apredica 24-hour HepG2 Assay for Cell Loss (AID 2282908).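 As to AC50: fit in both directions so a hit may be cell loss or gain.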 The following applies: high-content imaging. In a few lines:
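Compounds were tested at 0.39–200 uM in duplicate with 0.5% v/v DMSO final. Cells were then fixed in 3.7% formaldehyde, Hoechst 33342 nuclei were imaged at 20x by HCS, and cell number was fitted bidirectionally against DMSO.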

Assay [5] can be described thus: APR_HepG2_MicrotubuleCSK_24hr: Apredica 24-hour HepG2 Assay for Microtubule CSK Stabilty (AID 2282909). To be noted: HepG2 microtubule cytoskeleton imaging, actives raise or lower the signal. In a few lines:
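HepG2 cells exposed 24 h to compounds at 0.39–200 uM (duplicate, 0.5% v/v DMSO final), then fixed, permeabilized and immunostained for alpha-tubulin with Hoechst 33342. Cytoskeleton imaged at 20x; bidirectional fit versus DMSO baseline.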

Assay [6] in a line: APR_HepG2_MitoticArrest_24hr: Apredica 24-hour HepG2 Assay for Mitotic Arrest (AID 2282910). The following applies: high-content imaging, actives raise or lower the signal. Put shortly: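 HepG2 human liver cells were exposed to compounds at 0.39–200 uM (10 concentrations, duplicate) in 0.5% v/v DMSO for 24 hr, then fixed and immunostained for phospho-histone H3 with Hoechst 33342. Mitotic arrest came from HCS fluorescent imaging, fitted bidirectionally against DMSO.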

Assay [7] in a line: APR_HepG2_MitoMembPot_24hr: Apredica 24-hour HepG2 Assay for Mitochondrial Membrane Potential (AID 2282911). The following applies: imaging, actives raise or lower the signal. In a few lines:
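HepG2 cells exposed 24 h to 0.39–200 uM compounds in duplicate, 0.5% v/v DMSO final. MitoTracker Red CMXRos 250 nM loaded 30 min before formaldehyde fixation; high-content imaging at 20x, bidirectional fit versus DMSO.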

Assay [8] can be described thus: APR_HepG2_MitoMass_24hr: Apredica 24-hour HepG2 Assay for Mitochondrial Mass (AID 2282912). To be noted: high-content imaging, actives raise or lower the signal. In a few lines:
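Human HepG2 liver cells were exposed for 24 hr to compounds at 0.39–200 uM (duplicates, 0.5% v/v DMSO final). They were stained live with 250 nM MitoTracker Red CMXRos for 30 min, fixed in 3.7% formaldehyde, and imaged by HCS fluorescence; signals were fitted bidirectionally against DMSO.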

The nature of assay [9]: APR_HepG2_p53Act_24hr: Apredica 24-hour HepG2 Assay for p53 Activation (AID 2282913).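 Also: p53 protein immunofluorescence averaged per cell in HepG2 with Hoechst nuclei.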 The following applies: high-content imaging, actives raise or lower the signal. Put shortly: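 HepG2 cells exposed 24 h to compounds at 0.39–200 uM in duplicate, 0.5% v/v DMSO final; fixed, permeabilized, stained with anti-p53 antibody and Hoechst 33342; fluorescence imaging; bidirectional curve fit versus DMSO.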

A short description of assay [10]: APR_HepG2_CellCycleArrest_72hr: Apredica 72-hour HepG2 Assay for Cell Cycle Arrest (AID 2282914). The following applies: high-content imaging, actives raise or lower the signal. In a few lines:
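HepG2 cells exposed 72 h in duplicate to 0.39–200 uM compound, 0.5% DMSO final. Formaldehyde-fixed, Hoechst 33342-stained nuclei imaged at 20x, six fields per well; DNA content per valid cell quantified by cell-cycle image analysis, bidirectional fit versus DMSO.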

With `CC(C)N(C(=O)COc1nnc(C(F)(F)F)s1)c1ccc(F)cc1`, the molecule was called inactive in [1], in assay [2], in assay [3], in [6], in assay [7] and in [8]. In addition, the molecule was classed as inactive in [9] and in assay [10]. Besides, the AC50 in [4] is 115 µM (active); in assay [5], 99.5 µM (active).

On to `CCCN(CCC)c1c([N+](=O)[O-])cc(C(F)(F)F)cc1[N+](=O)[O-]`, for which the molecule was called inactive in [1], in assay [2], in assay [3], in assay [4], in [5] and in [6]. Further, the molecule was called inactive in assay [8] and in [10]. Further, the AC50 in assay [7] was 118 µM (active).

`CC1(c2ccc(Oc3ccccc3)cc2)OC(=O)N(Nc2ccccc2)C1=O` (configuration not stated): the result in [1], in [2], in assay [3], in assay [8], in [9] and in assay [10] was inactive. The AC50 in assay [4] is 120 µM (active); in assay [5], 88.5 µM (active); in assay [6], 98.3 µM (active); in [7] it was 6.77 µM (active).

For the molecule `COP(=S)(OC)Oc1ccc([N+](=O)[O-])cc1`, the molecule was called inactive in assay [1], in assay [2], in assay [3], in assay [4], in [5] and in assay [6]. For the same molecule, the molecule was classed as inactive in assay [7], in [8], in assay [9] and in [10].

`CCC(C)Nc1c([N+](=O)[O-])cc(C(C)(C)C)cc1[N+](=O)[O-]` (configuration not stated): the AC50 in assay [1] was 89 µM (active); in assay [4], 45.8 µM (active); in assay [5] it was 27.4 µM (active); in [7], 100 µM (active); in [10], 83.7 µM (active). In addition, the molecule was called inactive in [2], in assay [3], in assay [6] and in assay [8].

For `CC1(C)C(C=C(Cl)Cl)C1C(=O)OC(C#N)c1ccc(F)c(Oc2ccccc2)c1` (configuration not stated), the molecule was classed as inactive in assay [1], in assay [2], in assay [3], in [4], in assay [5] and in assay [6]. Moreover, the outcome in assay [7], in assay [8], in assay [9] and in [10] was inactive.

For `O=[N+]([O-])/N=C1\NCCN1Cc1ccc(Cl)nc1`, the molecule was called inactive in assay [1], in assay [2], in assay [3], in assay [4], in assay [5] and in [6]. For the same molecule, the call in [7], in [8] and in [10] was inactive.

On to `CCOC1Oc2ccc(OS(C)(=O)=O)cc2C1(C)C` (configuration not stated), for which the molecule was called inactive in assay [1], in [2], in assay [3], in assay [4], in assay [5] and in [6]. Also, the molecule was called inactive in [7], in [8] and in [10].

Take `C#CCN1C(=O)COc2cc(F)c(N3C(=O)C4=C(CCCC4)C3=O)cc21`: the molecule was called inactive in [1], in assay [2], in [3], in assay [4], in assay [5] and in assay [6]. Moreover, the call in [7], in assay [8] and in assay [10] was inactive.

In the case of `CN1CSC(=S)N(C)C1`, the molecule was classed as inactive in assay [1], in assay [3], in assay [5], in assay [7], in assay [8] and in [9]. Further, the AC50 was 40.9 µM (active) in assay [2], 16.8 µM (active) in assay [4], 27 µM (active) in assay [6] and 6.04 µM (active) in assay [10].

In the case of `N#CN`, the molecule was classed as inactive in assay [1], in assay [2], in assay [3], in [4], in assay [5] and in assay [6]. For the same molecule, the result in [7], in assay [8] and in [10] was inactive.

Regarding `Clc1ccccc1-c1nnc(-c2ccccc2Cl)nn1`, the values for the AC50 in [1] and in assay [7] were 67.6 µM (active) and 59.5 µM (active), respectively. Further, the molecule was classed as inactive in assay [2], in assay [3], in assay [4], in assay [5], in [6] and in [8]. The molecule was called inactive in [10].

As for `CCC(C)(NC(=O)c1cc(Cl)c(C)c(Cl)c1)C(=O)CCl` (configuration not stated), the AC50 in assay [1] is 12.8 µM (active); in assay [2] it was 37 µM (active); in assay [4], 32.3 µM (active); in [6], 8.8 µM (active); in assay [7], 30.1 µM (active). For the same molecule, the molecule was classed as inactive in assay [3], in assay [5], in [8], in assay [9] and in assay [10].

Regarding `CNC(=O)CSP(=S)(OC)OC`, the molecule was called inactive in assay [1], in assay [2], in assay [3], in [4], in [5] and in [6]. In addition, the molecule was classed as inactive in [7], in assay [8] and in assay [10].
